Source: PubChem BioAssay (NCATS)
Results filed as inconclusive are left out. Values without a mark were called inactive. The source made the active and inactive calls. Calls come from the whole dose curve; as a rule, active = well fitted curve in the direction sought with a large enough effect; inconclusive = small, poorly fitted or top-dose-only effect, or another doubt; inactive = no such curve, though single readings can be large; an effect the other way counts as inactive or inconclusive.

Columns and labels:
[1] = molecular target: Cellular tumor antigen p53 (Homo sapiens) (UniProt P04637); assay: Primary qHTS for small molecule compounds that upregulate eGFP-tagged delta133p53alpha (in N-terminal) cells. (AID 2060322); settings: NCI-H358 eGFP-delta133p53alpha fluorescence, 24 h; activation: hits give high values;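 note: cells pre-induced with doxycycline then dosed without doxycycline; 0% = DMSO vehicle and 100% = reference activator; nearly all actives have a fitted effect of over 75% in size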
In short: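 NCI-H358 cells pre-induced 24 h with 10 ng/ml doxycycline for eGFP-delta133p53alpha, plated dox-free and exposed 24 h at 37C to titrated compounds. Fixed, Hoechst-stained; gated GFP peak intensity by laser scanning cytometry, normalized to DMSO (0%) and 57.5 uM 5-azacytidine (100%).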

[2] = BET inhibitor-based combinations targeting novel dependencies in MECOM-rearranged (r) AML: OCI-AML3 cell line (AID 2202232); settings: CellTiter-Glo luminescence, 48 h; Potency: OCI-AML3 viability; series mostly up to 46 µM; note: nearly all actives have a fitted effect of over 35% in size; note: potency is the fitted concentration of half-maximal effect
In short: (§1)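 Here, 11-point titrations of each agent were applied to 500 seeded cells and incubated 48 hr; CellTiter-Glo signal, scaled against DMSO and empty wells, was integrated as AUC, then Z-scored within the individual line.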

[3] = BET inhibitor-based combinations targeting novel dependencies in MECOM-rearranged (r) AML: MV-4-11 cell line (AID 2202233); settings: MV-4-11 AML viability, CellTiter-Glo luminescence, 48 h; series mostly up to 46 µM; note: nearly all actives have a fitted effect of over 45% in size; note: potency is the fitted concentration of half-maximal effect
In short: (§2)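 Normalized to DMSO and empty-well controls, the luminescence data from CellTiter-Glo after 48 hr drug exposure were fitted across 11 concentrations. Reported metrics are area under the dose-response curve and its Z-transformed form.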

[4] = BET inhibitor-based combinations targeting novel dependencies in MECOM-rearranged (r) AML: HNT-34 cell line (AID 2202234); settings: HNT-34 AML viability, CellTiter-Glo luminescence, 48 h; series mostly up to 46 µM; note: nearly all actives have a fitted effect of over 35% in size; note: potency is the fitted concentration of half-maximal effect
In short: as §2

[5] = BET inhibitor-based combinations targeting novel dependencies in MECOM-rearranged (r) AML: UCSD-AML1 cell line (AID 2202235); settings: UCSD-AML1 AML cells viability, CellTiter-Glo, 48 h; series mostly up to 46 µM; note: nearly all actives have a fitted effect of over 40% in size; note: potency is the fitted concentration of half-maximal effect
In short: as §2

[6] = BET inhibitor-based combinations targeting novel dependencies in MECOM-rearranged (r) AML: AML-191 cell line (AID 2202236; note: nearly all actives have a fitted effect of over 35% in size; note: potency is the fitted concentration of half-maximal effect); settings: AML-191 viability, CellTiter-Glo luminescence, 48 h; series mostly up to 46 µM
In short: as §1

[7] = BET inhibitor-based combinations targeting novel dependencies in MECOM-rearranged (r) AML: AML-194 cell line (AID 2202237; note: nearly all actives have a fitted effect of over 40% in size; note: potency is the fitted concentration of half-maximal effect); settings: AML-194 (MECOM-r AML) viability, CellTiter-Glo, 48 h; series mostly up to 46 µM
In short: as §1

Chain of Cellular tumor antigen p53 (Homo sapiens) (P04637 whole entry, looked up): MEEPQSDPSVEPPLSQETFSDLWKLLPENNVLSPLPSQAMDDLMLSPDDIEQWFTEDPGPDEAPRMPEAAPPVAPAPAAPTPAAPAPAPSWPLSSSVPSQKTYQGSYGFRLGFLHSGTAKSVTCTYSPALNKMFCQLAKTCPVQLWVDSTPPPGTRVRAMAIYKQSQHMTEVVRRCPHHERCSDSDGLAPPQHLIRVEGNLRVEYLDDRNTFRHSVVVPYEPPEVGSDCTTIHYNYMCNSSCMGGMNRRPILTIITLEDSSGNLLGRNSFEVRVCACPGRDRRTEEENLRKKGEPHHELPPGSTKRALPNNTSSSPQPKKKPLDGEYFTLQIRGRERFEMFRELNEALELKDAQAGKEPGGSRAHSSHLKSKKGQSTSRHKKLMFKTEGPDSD

SMILES | activation [1] | Potency [2] | Potency [3] | Potency [4] | Potency [5] | Potency [6] | Potency [7]
CC(N[C@H]1CCCC[C@H]1NC(=O)c1ccc(Cl)cc1)c1cccc2ccccc12 (stereo partly specified) | 3.01% | 16.6 µM (active) | 13.2 µM (active) | 11.8 µM (active) | 11.8 µM (active) | 11.8 µM (active) | 8.33 µM (active)
CCCCCOC(=O)Nc1nc(=O)n([C@@H]2O[C@H](C)[C@@H](O)[C@H]2O)cc1F | -37.9% | inactive | inactive | inactive | inactive | – | inactive
C[C@@H]1C[C@H]2[C@@H]3CCC4=CC(=O)C=C[C@]4(C)[C@@]3(F)[C@@H](O)C[C@]2(C)[C@@]1(O)C(=O)CO | -11.9% | inactive | inactive | – | inactive | – | –
O=C1CN2Cc3c(ccc(Cl)c3Cl)N=C2N1 | -11.4% | inactive | inactive | inactive | inactive | inactive | inactive
O=C(Nc1ccc2[nH]nc(-c3ccncc3)c2c1)[C@@H]1CCN(CC(=O)N2CCN(c3ccc(-c4ncccn4)cc3)CC2)C1 | 4.47% | 0.235 µM (active) | 1.66 µM (active) | – | 2.63 µM (active) | 2.09 µM (active) | –
CCOC(=O)[C@@H](N)CCC(=O)N[C@@H](CSCc1ccccc1)C(=O)N[C@@H](C(=O)OCC)c1ccccc1 | -1.42% | 10.5 µM (active) | 18.6 µM (active) | 26.3 µM (active) | – | 16.6 µM (active) | –
NC(=O)Nc1cc(-c2ccc(CN3CCOCC3)cc2)sc1C(N)=O | 3% | 0.934 µM (active) | 0.332 µM (active) | 1.18 µM (active) | 1.32 µM (active) | 2.63 µM (active) | 0.742 µM (active)
